Experimental data published in PubChem BioAssay AID1159580 (chemical genetic matrix, 2015).
Where “and” joins values, the source holds several entries; their conditions need not be identical. Equal entries are not always repeated. In all, about 5,500 compounds went through this assay and about 2,000 (36%) were called active. About 18% were inconclusive and are not listed. Cut-off read from the data, not from the text of the source: active = normalized growth mostly below about 0.91 (no sharp cut-off); inconclusive = no clear call, values can overlap the other calls; inactive = mostly above about 0.92. The list shows a part of the results.

Test: chemical genetic growth profiling, strain panel (AID 1159580);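 note: tested at 20 µM; growth read once vehicle control cultures reached saturation at 30 °C; 1 = growth at the plate median or of vehicle wells; lower values mean less growth of the strain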
Settings: S. cerevisiae deletion strains, growth OD

Measured: normalized growth

COc1ccc2c(c1)OC1(O)COc3cc(OC)c(OC)cc3C1=C2 (stereo unspecified)
active: locus YDR392W, strain spt3, stronger effect = lower value 0.734
inactive: locus YAL013W, strain DEP1, stronger effect = lower value 0.99 | locus YAL021C, strain ccr4, stronger effect = lower value 1 | locus YAL026C, strain drs2, stronger effect = lower value 0.97 | locus YAL030W, strain snc1, stronger effect = lower value 0.973 | locus YBL061C, strain skt5, stronger effect = lower value 0.968 | locus YBR009C, strain hhf1, stronger effect = lower value 1 | locus YBR021W, strain FUR4, stronger effect = lower value 1.01 | locus YBR023C, strain chs3, stronger effect = lower value 0.979 | locus YBR171W, strain sec66, stronger effect = lower value 0.965 | locus YBR229C, strain ROT2, stronger effect = lower value 1.01 | locus YBR231C, strain swc5, stronger effect = lower value 0.939 | locus YBR279W, strain paf1, stronger effect = lower value 0.984 | locus YCL011C, strain gbp2, stronger effect = lower value 0.983 | locus YCL016C, strain dcc1, stronger effect = lower value 1.01 | locus YCL029C, strain bik1, stronger effect = lower value 0.981 | locus YCL069W, strain vba3, stronger effect = lower value 0.988 | locus YCR088W, strain abp1, stronger effect = lower value 0.978 | locus YDL005C, strain med2, stronger effect = lower value 0.978 | locus YDL035C, strain GPR1, stronger effect = lower value 0.974 | locus YDL040C, strain nat1, stronger effect = lower value 0.971 | locus YDL074C, strain BRE1, stronger effect = lower value 0.992 | locus YDL101C, strain DUN1, stronger effect = lower value 1.02 | locus YDL134C, strain PPH21, stronger effect = lower value 1.01 | locus YDL185W, strain tfp1, stronger effect = lower value 0.983 | locus YDL192W, strain arf1, stronger effect = lower value 0.977 | locus YDR001C, strain nth1, stronger effect = lower value 0.98 | locus YDR069C, strain doa4, stronger effect = lower value 0.961 | locus YDR101C, strain arx1, stronger effect = lower value 0.972 | locus YDR137W, strain rgp1, stronger effect = lower value 0.934 | locus YDR150W, strain NUM1, stronger effect = lower value 1.01 | locus YDR159W, strain sac3, stronger effect = lower value 0.897 | locus YDR162C, strain NBP2, stronger effect = lower value 1.01 | locus YDR195W, strain ref2 0.992 | locus YDR297W, strain sur2, stronger effect = lower value 0.978 | locus YDR318W, strain mcm21, stronger effect = lower value 0.949 | locus YDR334W, strain swr1, stronger effect = lower value 0.982 | locus YDR335W, strain msn5, stronger effect = lower value 0.996 | locus YDR388W, stronger effect = lower value 0.981 | locus YDR502C, strain sam2, stronger effect = lower value 0.985 | locus YEL003W, strain gim4, stronger effect = lower value 0.962 | locus YEL037C, strain rad23, stronger effect = lower value 0.99 | locus YEL061C, strain CIN8 (second series), stronger effect = lower value 0.978 | locus YEL061C, strain CIN8, stronger effect = lower value 1 | locus YER015W, strain faa2, stronger effect = lower value 0.993 | locus YER016W, strain bim1, stronger effect = lower value 0.971 | locus YER110C, stronger effect = lower value 0.976 | locus YER111C, strain swi4, stronger effect = lower value 0.97 | locus YER155C, strain BEM2 (second series), stronger effect = lower value 0.904 | locus YER155C, strain BEM2, stronger effect = lower value 1 | locus YER167W, strain BCK2, stronger effect = lower value 0.963 | locus YFR010W, strain ubp6, stronger effect = lower value 0.965 | locus YGL078C, strain dbp3, stronger effect = lower value 1.01 | locus YGL086W, strain mad1, stronger effect = lower value 0.97 | locus YGL167C, strain pmr1, stronger effect = lower value 0.985 | locus YGL173C, strain kem1, stronger effect = lower value 0.94 | locus YGL227W, strain vid30, stronger effect = lower value 0.978 | locus YGL240W, strain doc1, stronger effect = lower value 0.942 | locus YGL248W, strain PDE1, stronger effect = lower value 1.01 | locus YGL253W, strain hxk2, stronger effect = lower value 0.929 | locus YGR078C, strain PAC10, stronger effect = lower value 0.985 | locus YGR135W, strain pre9, stronger effect = lower value 0.985 | locus YGR229C, strain SMI1, stronger effect = lower value 0.967 | locus YGR252W, strain gcn5, stronger effect = lower value 0.873 | locus YHR013C, strain ard1, stronger effect = lower value 0.977 | locus YHR027C, strain rpn1, stronger effect = lower value 0.986 | locus YHR030C, strain SLT2, stronger effect = lower value 0.996 and 0.931 | locus YHR079C, strain IRE1 (second series), stronger effect = lower value 0.972 | locus YHR079C, strain IRE1, stronger effect = lower value 0.925 | locus YHR094C, strain hxt1, stronger effect = lower value 0.989 | locus YHR129C, strain ARP1, stronger effect = lower value 1.01 | locus YHR142W, strain chs7, stronger effect = lower value 0.926 | locus YHR200W, strain rpn10, stronger effect = lower value 0.972 | locus YIL066C, strain RNR3, stronger effect = lower value 0.986 | locus YIL073C, strain SPO22, stronger effect = lower value 0.895 | locus YIL125W, strain kgd1, stronger effect = lower value 0.997 | locus YIR030C, strain dcg1, stronger effect = lower value 0.987 | locus YJL092W, strain hpr5, stronger effect = lower value 0.979 | locus YJL095W, strain BCK1 (second series), stronger effect = lower value 0.98 | locus YJL095W, strain BCK1, stronger effect = lower value 0.965 and 0.92 | locus YJL115W, strain asf1, stronger effect = lower value 0.983 | locus YJL129C, strain trk1, stronger effect = lower value 0.979 | locus YJL134W, strain LCB3, stronger effect = lower value 1 | locus YJL154C, strain vps35, stronger effect = lower value 0.977 | locus YJL164C, strain tpk1, stronger effect = lower value 0.983 | locus YJL166W, strain qcr8, stronger effect = lower value 0.948 | locus YJL168C, strain set2, stronger effect = lower value 0.989 | locus YJL187C, strain SWE1 (second series), stronger effect = lower value 1.01 | locus YJL187C, strain SWE1, stronger effect = lower value 0.999 | locus YJR043C, strain POL32, stronger effect = lower value 0.97 | locus YJR066W, strain TOR1, stronger effect = lower value 0.9
